TDP1 cell noCPT: qHTS for Inhibitors of human tyrosyl-DNA phosphodiesterase 1 (TDP1): qHTS in cells in absence of CPT; DT40 Tdp1-/- hTDP1 cells, no CPT, ATP luminescence, 48 h; Potency, µM (series often up to 46.2 µM), for inactives: at the top dose activity change, negative = growth inhibition, actives largely listed as inhibitors; hit rate 15% among 420,000; AID 686978, 2013; further: potency means the concentration at half of the fitted maximal effect; on the % scale 0 is the no-effect control and ±100 the full control effect; nearly all actives have a fitted effect of over 55% in size
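Readout: luminescence from CellTiter-Glo after 30 min in the dark at RT. Cells: DT40 Tdp1-/- with stable hTDP1, 400/well. Exposure: compounds alone, ≥48 hr, 37 °C.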
IL-1B inflam inh: inhibitors of inflammasome signaling (IL-1 beta secretion); THP-1 LPS/ATP IL-1B secretion, AlphaLISA, 16 h; stronger effect = lower value; activity change, % at 57.5 µM; hit rate 4.7% among 360,000; in the data active means activity change below about -50%; inconclusive means mostly about -30% to -49%; further: on the % scale 0 is the no-effect control and ±100 the full control effect
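Secreted IL-1B measured by AlphaLISA bead assay after 16 h compound exposure of THP-1 cells; compounds (final up to 57.5 uM) added 1 h before LPS (250 ng/mL) and ATP (1.25 mM) stimulation; lower signal means less secretion.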
BCR signal inh: inhibitors of chronic active B-cell receptor signaling; AID 493014; Potency, µM (series often up to 46.1 µM), for inactives: top-dose activity change, negative = inhibition, usual class: inhibitors; hit rate 0.05% among 340,000; ABC-DLBCL IkBa-CBG/CBR reporter, luminescence ratio, 4 h; active means well fitted inhibition curve with a large enough effect in the signal ratio, with a control signal flat, not every such curve was filed as active; inconclusive means small, poorly fitted or top-dose-only effect, or effect the other way, or a change in a side signal; the % refers to the signal ratio;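 further: potency means the concentration at half of the fitted maximal effect; plate controls were basal doxycycline-induced cells for no effect and cells given 10 µM MG132 for full effect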
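Concentration-response series (up to 46 uM) were applied to TMD8 dual-reporter cells for 4 h at 37C with doxycycline. Green/red ratio, after filter-overlap correction, defined %Activity; red signal alone was normalised to basal cells and zero luminescence.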
SW480 rerep: induces DNA re-replication in SW480 colon adenocarcinoma cells; SW480 DNA re-replication, Hoechst DNA content imaging, 48 h; Potency, µM (series often up to 46.1 µM), inactives show at the top dose re-replication activation, usual class: activators; hit rate 1.8% among 340,000; AID 624297; further: potency means the concentration at half of the fitted maximal effect; % of control where 0% means no effect; nearly all actives have a fitted effect of over 55% in size
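Quantitative HTS format with DMSO vehicle controls; 48 hr drug incubation at 37 C, then 40 min Hoechst staining and scanning imager measurement at 405 nm excitation.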
TDP1 cell CPT: growth inhibition of DT40 Tdp1-/-;hTDP1 cells with camptothecin (screen for TDP1 inhibitors) | Potency, µM (series often up to 46.2 µM), for the others: top-dose activity change, negative = growth inhibition, usual class: inhibitors | hit rate 12% among 420,000 | chicken DT40 Tdp1-/-;hTDP1 cells + 20 nM CPT, ATP luminescence, 48 h | AID 686979; further: potency means the concentration at half of the fitted maximal effect; on the % scale 0 is the no-effect control and ±100 the full control effect; nearly all actives have a fitted effect of over 55% in size
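Cell growth measured by CellTiter-Glo luminescence after a minimum 48 h, 37 C compound exposure with 20 nM CPT in Tdp1-knockout DT40 cells stably expressing hTDP1, seeded 400/well; qHTS titration format.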
MCF10A rerep: inducers of DNA re-replication in MCF 10A breast cells; MCF 10A DNA re-replication, Hoechst nuclear intensity, 48 h; Potency, µM (doses to about 46.1 µM), inactives show top-dose activity, positive = re-replication, most hits filed as activators; hit rate 2.9% among 350,000; further: potency means the concentration at half of the fitted maximal effect; % of control where 0% means no effect; nearly all actives have a fitted effect of over 50% in size
* = called active by the depositor; i = inactive; ? = inconclusive; nt = no result shown; [ ] = dose if it differs, or a comment. Sampled rows, rich in hits. Any-hit rate of the full collection: about 19%. Unless noted, the call rests on the fitted dose curve; in most records, active means well fitted curve in the direction sought with a large enough effect; inconclusive means small, poorly fitted or top-dose-only effect, or another doubt; inactive means no such curve, though single readings can be large; an effect the other way counts as inactive or inconclusive.

SMILES	TDP1 cell noCPT	IL-1B inflam inh	BCR signal inh	SW480 rerep	TDP1 cell CPT	MCF10A rerep
COc1ccc(NS(=O)(=O)c2ccc3oc4ccccc4c3c2)cn1	?	24	-2%	8%	23µM*	?
COc1cc(C(=O)OCC(=O)N2CCCCCC2)c([N+](=O)[O-])cc1OC	-7%	23	7%	-9%	?	-2%
CN(C)C(=O)CSc1nc2ccc(N3C(=O)c4ccccc4C3=O)cc2s1	-11%	10	4%	-13%	-3%	-2%
COc1ccc(-n2c(C)cc(/C=C3\C(=N)N4N=C(CC(=O)N5CCOCC5)SC4=NC3=O)c2C)c(OC)c1	?	8	4%	18%	?	?
COc1cc2c(cc1OC)C(COc1ccc(F)cc1)N(C(=O)Cc1ccc(F)cc1)CC2 (configuration not stated)	16µM*	nt	4%	nt	26µM*	nt
C[C@@H]1CN([C@H](C)CO)S(=O)(=O)c2ccc(Br)cc2O[C@@H]1CN(C)C(=O)NC1CCCC1	?	-11	nt	nt	?	nt
CCCN(Cc1nnc(-c2ccccc2Cl)o1)C(=O)c1cc2ccccc2o1	?	-9	-7%	-492%	?	?
CC(C)[C@H](NS(=O)(=O)c1ccccc1F)C(=O)OCC(=O)Nc1cccc(S(N)(=O)=O)c1	-13%	19	-2%	-8%	10%	-39%
COc1ccccc1CNC(=O)C(=O)NCC1OCCN1S(=O)(=O)c1ccc(Br)cc1 (configuration not stated)	?	i	-16%	23µM*	?	0%
COc1ccc(OC)c(NC(=O)CSc2ccnc(=O)[nH]2)c1	-6%	nt	?	nt	-5%	nt
CN(CCOc1ccc(Cl)c(Cl)c1)Cc1ccccc1	-20%	0	8%	-51%	?	?
Cc1ccc([C@H]2C[C@H](O)[C@@H](n3cc(-c4ccc(F)cc4)nn3)CN2Cc2cccs2)cc1	16µM*	1	nt	nt	?	nt
Cc1ccc2nc(-c3ccccn3)c(Nc3ccc(F)cc3)n2c1	2.3µM*	nt	nt	nt	2.1µM*	nt
Cc1ccc(-c2cc(C(=O)N/N=C/c3ccc([N+](=O)[O-])o3)c3ccccc3n2)o1	13µM*	?	-2%	?	18µM*	?
Cc1ccc(S(=O)(=O)N2CCN(C(=O)COC(=O)c3ccc(Cl)c(S(N)(=O)=O)c3)CC2)c(C)c1	-11%	-10	nt	-8%	10%	-5%
CCN(C[C@H]1N[C@@](Cc2ccccc2)(C(=O)OC)[C@H]2C(=O)N(Cc3ccccc3)C(=O)[C@@H]12)C(=O)Nc1ccc(C(F)(F)F)cc1	3.7µM*	?	7%	-15%[9.22 µM]	2.6µM*	?
Cc1ccc(C(=O)NNC(=O)C(NC(=O)c2cccc(C)c2)C(C)C)cc1 (configuration not stated)	-16%	-16	-4%	-9%	-10%	0%
COc1cc2c(cc1OC)/C(=C/C(=O)c1cccc([N+](=O)[O-])c1)NCC2	?	-60*	-1%	5%	?	?
NC(c1csc(Nc2cc(NCCCO)ncn2)n1)c1ccccc1Cl (configuration not stated)	?	-56*	nt	nt	?	nt
O=C(Cc1ccccc1)NC1CC(=O)N(c2ccc3c(c2)OCCO3)C1 (configuration not stated)	5%	nt	-24%	nt	-4%	nt
COc1ccc(CCNC(=O)CCN2C(=O)C3CC=CCC3C2=O)cc1OC (configuration not stated)	23µM*	13	1%	-6%[9.22 µM]	?	-3%
CCC(=O)Nc1ccc(N/C(N)=N/c2nc(C)cc(C)n2)cc1	15µM*	?	?	0%	13µM*	?
CC(C)n1nc(Cc2cccc3ccccc23)c(C#N)c1N	nt	nt	nt	-5%	nt	-24%
Cc1cccc(S(=O)(=O)NC(=O)C2(C)CCN2C(=O)c2sccc2C)c1 (configuration not stated)	-9%	4	nt	nt	-7%	nt
COc1ccc(CCNC(=O)CC(c2ccccc2)c2cccc(C)c2O)cc1OC (configuration not stated)	9.2µM*	-10	4%	-89%	12µM*	-1%
SMILES	TDP1 cell noCPT	IL-1B inflam inh	BCR signal inh	SW480 rerep	TDP1 cell CPT	MCF10A rerep
CS(=O)(=O)N1CCN(c2ccc([N+](=O)[O-])c(NCc3ccccc3)c2)CC1	?	-9	4%	10%	?	?
CCCSc1cc(NCCOC(=O)CCC)c([N+](=O)[O-])c2nonc12	4.6µM*	-19	-26%	8%	2.6µM*	?
Cc1ccc(CN2CCSc3ccc(C(=O)N4CCN(c5cccc(C)c5C)CC4)cc32)cc1	5.2µM*	nt	nt	nt	8.2µM*	nt
COc1cc(=O)n2c(c1C(=O)NC(C)c1ccco1)CCN(C(=O)c1cccc(C)c1C)CC2 (configuration not stated)	-15%	nt	nt	nt	0.16µM*	nt
COC(=O)c1cc(C)nc(Nc2nc(C(N)Cc3ccc(Cl)cc3)cs2)n1 (configuration not stated)	?	-68*	nt	nt	?	nt
Cc1ncc([N+](=O)[O-])n1CC(=O)Nc1ccccc1Cl	-12%	13	nt	nt	-4%	nt
C[C@H](NS(=O)(=O)c1ccc(Cl)cc1)C(=O)OCC(=O)NCCc1ccc(S(N)(=O)=O)cc1	25%	3	nt	-1%	-5%	-6%
CC(C)(C)c1ccccc1NC(=O)Nc1nc(C(N)c2ccccc2Cl)cs1 (configuration not stated)	?	25	nt	nt	?	nt
CC(C)(C)CN1CCC(Oc2cccc(C(=O)N3CCNC(=O)C3(C)C)c2)CC1	13%	18	1%	20%	-10%	0%
CSCCC(=O)N1CCCC(N(C)CCc2ccccc2)C1 (configuration not stated)	-15%	8	-2%	4%	1%	-3%
Oc1ccccc1CNc1cnc2ccccc2c1	23µM*	-11	?	4%	23µM*	3%
CC(C)CC1C(=O)N(Cc2cn(CCC3OCCCO3)nn2)CCS(=O)(=O)N1Cc1ccc(-c2ccc(Cl)c(Cl)c2)cc1 (configuration not stated)	16µM*	?	nt	nt	15µM*	nt
CCc1ccc(NC(=O)C(CC)n2nnc(C(=O)OC)c2C(=O)OC)cc1 (configuration not stated)	-17%	nt	nt	nt	-1%	nt
CCc1c(O)nc(SCC(=O)Nc2ccccc2)n(-c2ccccc2)c1=O	-23%	28	-1%	21µM*	?	3.7µM*
CSc1nc(SCCO)c2sc3nc(-c4ccco4)c4c(c3c2n1)CC(C)(C)OC4	?	0	?	5%	?	13µM*
CC(C)(C)NC(=O)N1CCN(c2nc3ccc(Cl)cc3s2)CC1	18µM*	-12	?	-1%	23µM*	8%
Cc1cc2nc(-c3ccc(C#N)cc3)c(Cc3cccc(F)c3)n2c(C)c1Br	15µM*	-16	nt	nt	18µM*	nt
COc1ccc(OC)c(-c2cc(C(=O)Nc3c(C)nn(Cc4ccccc4Cl)c3C)no2)c1	23µM*	-28	?	11%	15µM*	15%
CC1CCN(S(=O)(=O)c2ccc(C(=O)Nc3nnc(C4CC4)o3)cc2)CC1	?	60	5%	13µM*	18µM*	?
COc1ccc(N(C)C(=O)CCC(=O)Nc2ccc3nc(N4CCOCC4)cc(C)c3c2)c(OC)c1	16µM*	-4	?	9%	?	?
CC(=O)N1CCN(S(=O)(=O)c2cccc(C(=O)NCc3ccc(F)cc3)c2)CC1	?	35	-10%	-13%	6%	-46%
COc1ccc(-c2[nH]nc3oc(=O)c(CCO)c(C)c23)cc1	-19%	-84*	3%	4%	13%	11%

Bioassay records as filed in PubChem.
